Compounds with a hit are over-represented: about 7.5% of the library has one in this group of screens.
NPC1 prom act = qHTS Assay for NPC1 Promoter Activators; Huh7 NPC1 promoter luciferase reporter, 24 h; Potency, µM (doses to about 9.22 µM), inactives show top-dose activation, actives largely listed as activators; 320,000 compounds, 2.4% hits; AID 485313, 2010; note: % of control where 0% means no effect; nearly all actives have a fitted effect of over 60% in size
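Compounds in DMSO were transferred onto Huh7 NPC1-luciferase reporter cells pre-incubated 2 h; after 24 h at 37 °C, Amplite reagent was dispensed and luminescence recorded 10 min later.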
FLuc modulator = qHTS profiling assay for firefly luciferase inhibitor/activator using purifed enzyme and Km concentrations of substrates (counterscreen for miR-21 project); 360,000 compounds, 6.9% hits; Potency, µM (doses to about 57.5 µM), for inactives: top-dose activity change, negative = inhibition, hits mostly inhibitors; Luciferin 4-monooxygenase (Photinus pyralis), P08659; purified FLuc, Km substrates, luminescence inhibition;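 note: plate controls were vehicle for no effect and reference inhibitor for full effect; nearly all actives have a fitted effect of over 55% in size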
Target sequence (P08659 whole entry, looked up): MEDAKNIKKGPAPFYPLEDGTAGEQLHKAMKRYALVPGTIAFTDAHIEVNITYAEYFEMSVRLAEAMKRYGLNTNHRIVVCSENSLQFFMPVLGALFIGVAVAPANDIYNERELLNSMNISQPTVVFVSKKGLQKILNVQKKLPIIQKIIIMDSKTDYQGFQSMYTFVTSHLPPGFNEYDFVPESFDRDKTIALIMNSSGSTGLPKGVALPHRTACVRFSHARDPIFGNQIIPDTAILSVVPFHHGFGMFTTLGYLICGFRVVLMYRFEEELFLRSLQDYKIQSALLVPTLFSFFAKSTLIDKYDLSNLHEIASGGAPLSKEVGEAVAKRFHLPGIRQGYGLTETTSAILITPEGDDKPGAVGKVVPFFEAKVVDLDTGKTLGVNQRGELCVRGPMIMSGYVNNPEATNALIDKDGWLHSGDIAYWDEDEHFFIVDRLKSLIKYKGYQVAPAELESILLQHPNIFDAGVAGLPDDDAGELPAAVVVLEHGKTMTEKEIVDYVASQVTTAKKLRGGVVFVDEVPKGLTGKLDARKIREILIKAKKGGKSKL
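Purified P. pyralis luciferase (10nM final) with 10uM D-luciferin and 10uM ATP (Km levels) in 50mM Tris acetate pH 7.5, 10mM Mg acetate, 0.01% Tween-20, 0.05% BSA; qHTS 6-point titration, ~60 µM downward; luminescence read.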
Luc counter = Counterscreen for Luciferase (Kinase-Glo TM) Inhibition. Luciferin 4-monooxygenase (Photuris pensylvanica), Q27757. Kinase-Glo luciferase, ATP luminescence, 8 min. Potency, µM (series often up to 38.3 µM), inactives show at the top dose activity change, negative = inhibition, hits mostly inhibitors. 200,000 compounds, 0.28% hits. AID 1379, 2008; note: % is set by controls: 0 for no effect and ±100 for the full control effect; nearly all actives have a fitted effect of over 60% in size
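Light output from Kinase-Glo luciferase with luciferin and 10 uM ATP in 50 mM imidazole pH 7.2, KCl, MgCl2, Tween 20, BSA; compound pin-delivered, 8-min ambient incubation, then luminescence read.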
Rab9 promoter act = qHTS Assay for Rab9 Promoter Activators | Huh7 Rab9 promoter-luciferase reporter, luminescence, 24 h | 320,000 compounds, 2.8% hits | Potency, µM (series often up to 9.22 µM), for the others: at the top dose activation, negative = inhibition, most hits filed as activators; note: % of control where 0% means no effect; nearly all actives have a fitted effect of over 60% in size
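Quantitative HTS format; Huh7 Rab9-luciferase reporter cells (1500/well) receive compound 2 h post-plating, incubate 24 h at 37 °C, then get luciferase reagent for 10 min before luminescence reading.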
ELG1 genotoxic = qHTS screen for small molecules that induce genotoxicity in human embryonic kidney (HEK293T) cells expressing luciferase-tagged ELG1; HEK293T ELG1-luciferase reporter, luminescence, 16 h; Potency, µM (doses to about 46 µM), without a hit: at the top dose activity change, positive = activation, most hits filed as activators; 330,000 compounds, 1.3% hits; note: % of control where 0% means no effect; nearly all actives have a fitted effect of over 60% in size
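Genotoxicity was scored as increased ELG1-luciferase reporter signal, measured by ONE-Glo luminescence (30 min, room temperature). Compound or vehicle exposure of the HEK293T reporter cells lasted 16 hr at 37°C.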
SMN2 splice enh = qHTS Assay for Enhancers of SMN2 Splice Variant Expression; HEK293 SMN2-luciferase splicing reporter, luminescence, 30-36 h; Potency, µM (highest dose often 46.1 µM), for inactives: top-dose activity change, positive = activation, hits mostly activators; 210,000 compounds, 2.8% hits; AID 1458, 2008; note: % of control where 0% means no effect; nearly all actives have a fitted effect of over 55% in size
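HEK293 cells carry an SMN2 […]–luciferase reporter in which exon 7 inclusion puts luciferase in frame. Cells were plated 10-12 h before compound addition, then incubated 30-36 h at 37C. ONE-Glo luminescence was read; sodium butyrate at 4.5 mM final served as control.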
Numbers without * were called inactive; ? = inconclusive; · = no result given; ! = not active in a repeat; [ ] = another dose, or the depositor's remark. Calls come from the whole dose curve; as a rule, active = well fitted curve in the direction sought with a large enough effect; inconclusive = small, poorly fitted or top-dose-only effect, or another doubt; inactive = no such curve, though single readings can be large; an effect the other way counts as inactive or inconclusive. Potency is the fitted concentration of half-maximal effect.

SMILES	NPC1 prom act	FLuc modulator	Luc counter	Rab9 promoter act	ELG1 genotoxic	SMN2 splice enh
CC(C)(C)c1ccc(-c2noc(-c3ccc4c(c3)CCO4)n2)cc1	?	8.5µM*	·	26%	?	·
CC1(C)S[C@@H]2[C@H](NC(=O)COc3ccccc3)C(=O)N2[C@H]1C(=O)O	·	·	2%[39.9 µM]	·	·	·
CCc1ccc(-c2cc(C(=O)Nn3cnnc3)c3ccccc3n2)cc1	?	0.067µM*	8.9µM*	?	?	?
Cc1cc(C)n2nc(SC(C)C(=O)N3CC(C)OC(C)C3)nc2n1 (stereo not drawn)	·	·	·	·	0%	·
CC(Oc1ccccc1F)C(=O)NNC(=O)c1ccc(F)c(S(=O)(=O)N2CCOCC2)c1 (stereo not drawn)	-3%	4%	·	-1%	2%	·
O=C(Nc1nc2ccccc2s1)c1ccc(N2CCCCC2)c([N+](=O)[O-])c1	?	9.5µM*	3%	2µM*	-4%	5%[1.84 µM]
CCOC(=O)Nc1sc2c(c1C#N)CCCC2	?	15µM*	-3%	4µM*	15µM*	30%
O=C(c1cc(-c2ccc3c(c2)OCO3)on1)N1CCOCC1	0.4µM*	1.5µM*	-25%	0.63µM*	0.58µM*	0.5µM*
COc1ccccc1OCc1cc(-c2ccccc2)no1	3.5µM*	9.5µM*	-2%	2.5µM*	?	13µM*
CCn1nc(NS(=O)(=O)c2ccc(NC(C)=O)cc2)c2cc3ccc(C)cc3nc21	1%	27µM*	·	1%	2%	·
CN(C)c1ccc(/C=C/c2nc3ccccc3c(=O)[nH]2)cc1	0.11µM*	0.21µM*	·	0.089µM*	0.58µM*	·
CC1CC(C)CN(S(=O)(=O)c2cc3c4c(c2)CCC(=O)N4CCC3)C1 (stereo not drawn)	-2%	0%	·	0%	-2%	·
O=[N+]([O-])c1nn(-c2ccc3c(c2)OCCO3)n(O)c1=NCCCO	?	-19%	-2%	2µM*	4%	18%
CN(C)c1ccc(/C=C/C(=O)c2ccccc2O)cc1	3.5µM*	0.6µM*	-15%	?	?	·
O=C(NCc1ccc(F)cc1)c1cccc(N2CCCS2(=O)=O)c1	·	3%	·	·	·	·
CCCN(CC(=O)Nc1ccccc1C)C(=O)COc1c(Cl)cccc1Cl	-3%	5%	·	2%	3%	·
COCCN1Cc2cccc(C(=O)Nc3cccc(OC)c3)c2C1=O	-1%	-16%	3%	10%	2%	-32%
O=C1C2CC=CCC2C(=O)N1Cc1nnc(-c2ccc(Cl)cc2)o1 (stereo not drawn)	12%	19µM*	1%	?	?	24%
CCOc1ccc(OCc2ccc(C(=O)N3CCOCC3)cc2)cc1	29%	?	-2%	30%	5%	-10%
CC(=O)Nc1ccccc1-c1nc2ccccc2n(C(C)C(=O)Nc2cc(Cl)ccc2C)c1=O (stereo not drawn)	·	3%	·	·	·	·
COc1ccc(C2(c3ccc(OC)cc3)NC(=O)N(CC(=O)N3CCOCC3)C2=O)cc1	-1%	1%	·	-3%	2%	·
O=C(Nc1cc2c(cc1Br)OCCO2)c1ccco1	23%	24µM*	-8%	30%	?	13µM*
N[C@H](CO)Cc1cnc[nH]1	·	·	1%	·	·	·
COc1ccc2c(=O)c(-c3ccccc3)coc2c1	0.71µM*	3µM*	2.8µM*!	0.79µM*	1%	11µM*
CCOC(=O)c1c(C)[nH]c(C)c1C(=O)CSc1nnc(-c2ccco2)n1Cc1ccccc1	9%	-1%	0%	-2%	-30%	35µM*
SMILES	NPC1 prom act	FLuc modulator	Luc counter	Rab9 promoter act	ELG1 genotoxic	SMN2 splice enh
Cc1ccc(SCC(=O)OC(C)C(=O)NCc2ccccc2)cc1 (stereo not drawn)	-3%	1%	·	-2%	1%	·
CCOC(=O)c1nc2c(ccc3ccccc32)cc1C	-1%	15µM*	·	0%	5%	·
COc1ccc(CN2C(=NC(=O)C3CC3)SC3CS(=O)(=O)CC32)cc1OC (stereo not drawn)	-1%	1%	·	-4%	4%	·
CNC(=O)c1sc2ncccc2c1-n1cccc1	·	-1%	·	·	·	·
O=C(Nc1ccnn1C1CCN(C(=O)c2cccc(Cl)c2)CC1)C1CCOC1 (stereo not drawn)	-2%	-3%	·	-3%	11%	·
Cc1cccc(NC2=NC(C)(C)N=C(N)N2)c1C	1%	6%	3%	2%	4%	0%
COc1ccc(-c2nc3ccccc3nc2-c2ccc(OC)c(OC)c2)cc1OC	1%	5%	·	7%	4%	·
c1csc(-c2ccnc3ncnn23)c1	0%	-6%	0%	-3%	-1%	-1%
CC1Sc2ccc(C(=O)OCc3ccccc3Cl)cc2NC1=O (stereo not drawn)	2.2µM*	2.1µM*	·	1µM*	?	·
CCSc1nc2c(cnn2-c2ccccc2)c(=O)n1N	2.2µM*	13µM*	·	1.3µM*	?	·
COc1ccc(C(=O)Nc2nc(CC(=O)NCCc3cccc(OC)c3)cs2)cc1	14%	13µM*	·	1%	-5%	·
COc1ccc(Nc2nc3ccccc3n3cnnc23)cc1	-4%	-13%	17%	-3%	5%	?
Cc1cc(C)c(C#N)c(SCc2ccc(C(=O)O)cc2)n1	8%	-2%	·	-4%	0%	·
CCOc1ccc(C(=O)NC2CC(=O)N(c3ccc4c(c3)OCCO4)C2)cc1 (stereo not drawn)	-2%	1%	·	-4%	8%	·
CCOc1ccc(CCNC(=O)c2ccc(CS(=O)Cc3cccc(Cl)c3)o2)cc1 (stereo not drawn)	-4%	17µM*	·	-1%	-4%	·
COc1ccc(C2CC(c3ccccc3)=NN2C(=O)c2cccs2)cc1 (stereo not drawn)	21%	17µM*	·	?	3%	·
CC(C)[C@@H](CC(=O)N[C@@H]1CCCC[C@H]1C(=O)N[C@H](CC(=O)N[C@@H](CCC(=O)O)CC(=O)O)Cc1ccccc1)NC(=O)C[C@H](CO)NC(=O)[C@@H]1CCCC[C@H]1N	·	·	-8%	·	·	4%
Cc1cc(OC(C)C(=O)N(Cc2ccco2)Cc2ccco2)cc(C)c1Cl (stereo not drawn)	·	?	·	·	·	-12%
Cc1cc(C(=O)CSc2nnc(-c3ccccc3F)o2)c(C)n1Cc1cccs1	-3%	?	-5%	-6%	1%	-30%
COc1cccc(C(=O)Nc2ccncc2)c1	-2%	-8%	-7%	3%	-5%	·
